PubChem BioAssay (EPA / NIEHS)
Activity calls are given as the source filed them. The calls were made as follows: active = hit-call score of the fitted dose curve at least 0.9, where 1 is the maximum; inactive = score below 0.9.

How the values were obtained:
[1] = read-out: Interleukin-6 (IL6), IL6 (gene 3569); assay: BSK_CASM3C_IL6: BioMAP Diversity Plus: CASM3C Assay for Interleukin-6 (IL6) Biomarker Activity for (AID 2283040); details: primary human coronary artery smooth muscle cells; actives raise or lower the signal
[2] = read-out: Tissue plasminogen activator (tPA), PLAT (gene 5327); assay: BSK_BE3C_tPA: BioMAP Diversity Plus: BE3C Assay for Tissue plasminogen activator (tPA) Biomarker Activity (AID 2283041); details: primary human bronchial epithelial cells; actives raise or lower the signal
Procedure, shortened: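 ELISA read-out of tPA on human primary bronchial epithelial cells, 24 h post-dosing; bidirectional fit vs DMSO negative control/baseline.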

[3] = read-out: Interleukin-8 (IL8), CXCL8 (gene 3576); assay: BSK_CASM3C_IL8: BioMAP Diversity Plus: CASM3C Assay for Interleukin-8 (IL8) Biomarker Activity (AID 2283042); details: primary human coronary artery smooth muscle cells; actives raise or lower the signal;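 also: IL-8 protein level quantified by ELISA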
[4] = read-out: Human Leukocyte Antigen - DR isotype (HLADR), HLA-DRA (gene 3122); assay: BSK_CASM3C_HLADR: BioMAP Diversity Plus: CASM3C Assay for Human Leukocyte Antigen - DR isotype (HLADR) Biomarker Activity (AID 2283043); details: primary human coronary artery smooth muscle cells; actives raise or lower the signal;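 also: cell-surface HLA-DR protein level quantified by ELISA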
[5] = read-out: Macrophage colony-stimulating factor (MCSF), CSF1 (gene 1435); assay: BSK_CASM3C_MCSF: BioMAP Diversity Plus: CASM3C Assay for Macrophage colony-stimulating factor (MCSF) Biomarker Activity (AID 2283044); details: primary human coronary artery smooth muscle cells; actives raise or lower the signal;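 also: M-CSF protein amount quantified by ELISA after 24 h exposure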
[6] = read-out: Low-density lipoprotein receptor (LDLR), LDLR (gene 3949); assay: BSK_CASM3C_LDLR: BioMAP Diversity Plus: CASM3C Assay for Low-density lipoprotein receptor (LDLR) Biomarker Activity (AID 2283045); details: primary human coronary artery smooth muscle cells; actives raise or lower the signal;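 also: LDLR protein level on the cell surface quantified by ELISA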
[7] = read-out: Monocyte Chemoattractant Protein-1 (MCP1), CCL2 (gene 6347); assay: BSK_CASM3C_MCP1: BioMAP Diversity Plus: CASM3C Assay for Monocyte Chemoattractant Protein-1 (MCP1) Biomarker Activity (AID 2283046); details: primary human coronary artery smooth muscle cells; actives raise or lower the signal;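 also: MCP-1 level quantified by ELISA 24 h after dosing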
[8] = BSK_CASM3C_Proliferation: Cell Proliferation Assessment in the BioMAP Diversity Plus: CASM3C Assay (AID 2283047); details: primary human coronary artery smooth muscle cells;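 also: sulforhodamine B total protein stain as relative cell number at 560 nm; sub-confluent cells exposed 48 h before staining; fitted both ways against DMSO so gain or loss of cell number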
[9] = read-out: Monokine induced gamma interferon (MIG), CXCL9 (gene 4283); assay: BSK_CASM3C_MIG: BioMAP Diversity Plus: CASM3C Assay for Monokine induced gamma interferon (MIG) Biomarker Activity (AID 2283048); details: primary human coronary artery smooth muscle cells; actives raise or lower the signal;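 also: MIG protein level measured by ELISA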
[10] = read-out: serum amyloid A (SAA), SAA1 (gene 6288); assay: BSK_CASM3C_SAA: BioMAP Diversity Plus: CASM3C Assay for serum amyloid A (SAA) Biomarker Activity (AID 2283049); details: primary human coronary artery smooth muscle cells; actives raise or lower the signal;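 also: SAA protein level quantified by ELISA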
[11] = BSK_CASM3C_SRB: Viability Assessment in the BioMAP Diversity Plus: CASM3C Assay (AID 2283050); details: primary human coronary artery smooth muscle cells;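 also: total protein by SRB staining as cytotoxicity measure in parallel cultures; cells exposed to compound for 24 h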
[12] = read-out: Thrombomodulin, THBD (gene 7056); assay: BSK_CASM3C_Thrombomodulin: BioMAP Diversity Plus: CASM3C Assay for Thrombomodulin Biomarker Activity (AID 2283051); details: primary human coronary artery smooth muscle cells; actives raise or lower the signal;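 also: thrombomodulin protein level measured by ELISA 24 h after dosing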
[13] = read-out: Tissue Factor, F3 (gene 2152); assay: BSK_CASM3C_TissueFactor: BioMAP Diversity Plus: CASM3C Assay for Tissue Factor Biomarker Activity (AID 2283052); details: primary human coronary artery smooth muscle cells; actives raise or lower the signal;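 also: cell surface tissue factor protein level read by ELISA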
[14] = read-out: Interferon-gamma inducible Protein 10 (IP10), CXCL10 (gene 3627); assay: BSK_hDFCGF_IP10: BioMAP Diversity Plus: hDFCGF Assay for Interferon-gamma inducible Protein 10 (IP10) Biomarker Activity (AID 2283053); details: primary human foreskin fibroblasts; actives raise or lower the signal
Procedure, shortened: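 ELISA read-out of IP-10 (CXCL10) from primary human skin fibroblasts, 24 h after compound addition. Gain or loss of signal versus DMSO baseline, bidirectional curve fitting.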

[15] = read-out: Urokinase-type plasminogen activator receptor (uPAR), PLAUR (gene 5329); assay: BSK_CASM3C_uPAR: BioMAP Diversity Plus: CASM3C Assay for Urokinase-type plasminogen activator receptor (uPAR) Biomarker Activity (AID 2283054); details: primary human coronary artery smooth muscle cells; actives raise or lower the signal;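 also: cell-surface uPAR protein level quantified by ELISA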
[16] = read-out: Vascular cell adhesion molecule 1 (VCAM1), VCAM1 (gene 7412); assay: BSK_CASM3C_VCAM1: BioMAP Diversity Plus: CASM3C Assay for Vascular cell adhesion molecule 1 (VCAM1) Biomarker Activity (AID 2283055); details: primary human coronary artery smooth muscle cells; actives raise or lower the signal;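 also: VCAM-1 protein level quantified by ELISA on the cells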
[17] = read-out: Collagen III, COL3A1 (gene 1281); assay: BSK_hDFCGF_CollagenIII: BioMAP Diversity Plus: hDFCGF Assay for Collagen III Biomarker Activity (AID 2283056); details: primary human foreskin fibroblasts; actives raise or lower the signal
Procedure, shortened: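 ELISA readout of Collagen III in human dermal (foreskin) fibroblasts, taken 24 h post-treatment. Gain or loss relative to DMSO vehicle fitted in both directions.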

[18] = read-out: Epidermal growth factor receptor (EGFR), EGFR (gene 1956); assay: BSK_hDFCGF_EGFR: BioMAP Diversity Plus: hDFCGF Assay for Epidermal growth factor receptor (EGFR) Biomarker Activity (AID 2283057); details: primary human foreskin fibroblasts; actives raise or lower the signal
Procedure, shortened: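 ELISA readout of EGFR on human dermal fibroblasts (primary foreskin cells), 24 h post-dosing; bidirectional curve fit vs DMSO baseline, gain or loss of signal scored.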

[19] = read-out: Interleukin-8 (IL8), CXCL8 (gene 3576); assay: BSK_hDFCGF_IL8: BioMAP Diversity Plus: hDFCGF Assay for Interleukin-8 (IL8) Biomarker Activity (AID 2283058); details: primary human foreskin fibroblasts; actives raise or lower the signal
Procedure, shortened: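 IL-8 levels read by ELISA at 24 hours after dosing human skin fibroblast cultures. Parallel SRB staining assessed overt cytotoxicity, and gain or loss of signal was fitted against DMSO control.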

[20] = BSK_hDFCGF_Proliferation: Cell Proliferation Assessment in the BioMAP Diversity Plus: hDFCGF Assay (AID 2283059); details: primary human foreskin fibroblasts;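 also: curves fitted for both rise and fall of signal versus DMSO baseline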
Procedure, shortened: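 This proliferation readout used SRB total-protein staining of human foreskin fibroblasts […], normalized to DMSO with bidirectional curve fitting.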

Measured: AC50

CCC(CC)Nc1c([N+](=O)[O-])cc(C)c(C)c1[N+](=O)[O-]
active: [1] 26.9 µM | [8] 13.9 µM | [12] 16.3 µM | [14] 20 µM | [20] 29.2 µM
inactive: all other assays above

CCc1cccc(CC)c1N(COC)C(=O)CCl
active: [14] 11.2 µM | [17] 11.1 µM | [20] 13.8 µM
inactive: all other assays above

CSc1nc(NC(C)C)nc(NC(C)C)n1
inactive: all assays above

CCCSP(=O)(OCC)Oc1ccc(Br)cc1Cl (stereo not drawn)
active: [1] 23 µM | [2] 13.4 µM | [8] 32.1 µM | [12] 11.5 µM | [14] 20 µM | [17] 20 µM | [20] 31.7 µM
inactive: all other assays above

COP(=O)(OC)SCn1c(=O)oc2cc(Cl)cnc21
active: [5] 9.42 µM | [7] 20 µM | [8] 21.5 µM | [9] 38.8 µM | [11] 24.7 µM | [12] 5.31 µM | [14] 13 µM | [15] 35.5 µM | [16] 20 µM | [17] 14.7 µM | [19] 30.8 µM | [20] 10.1 µM
inactive: [1] | [2] | [3] | [4] | [6] | [10] | [13] | [18]

CCOP(=S)(OCC)Oc1cc(C)nc(C(C)C)n1
active: [8] 14.3 µM
inactive: all other assays above

Cc1cc(C2CC2)nc(Nc2ccccc2)n1
active: [8] 14.4 µM | [12] 27.8 µM | [14] 6.65 µM | [20] 15 µM
inactive: all other assays above

C[N+]1(C)CCCCC1
inactive: all assays above

CC(=NC#N)N(C)Cc1ccc(Cl)nc1
inactive: all assays above

CNC(=O)ON=C(C)SC
inactive: all assays above

CC(C)=CC1C(C(=O)OCN2C(=O)C3=C(CCCC3)C2=O)C1(C)C (stereo not drawn)
active: [8] 20 µM | [14] 30.1 µM | [16] 13.6 µM | [17] 20 µM | [20] 15.5 µM
inactive: all other assays above

CCCCSP(=O)(SCCCC)SCCCC
active: [5] 29.4 µM | [8] 36.8 µM | [11] 31.7 µM | [12] 20 µM | [14] 20 µM | [17] 20 µM | [20] 30.6 µM
inactive: all other assays above

CCOC(=O)CC(SP(=O)(OC)OC)C(=O)OCC (stereo not drawn)
inactive: all assays above

COP(=O)(NC(C)=O)SC (stereo not drawn)
inactive: all assays above

CCOC(=O)COc1cc(-c2nn(C)c(OC(F)F)c2Cl)c(F)cc1Cl
inactive: all assays above

C#CC(C)(C)NC(=O)c1cc(Cl)cc(Cl)c1
active: [14] 4.25 µM | [17] 2.72 µM
inactive: all other assays above

CCOP(=S)(OCC)SCCSCC
not listed: [14]
inactive: all other assays above

CCOP(=O)(SC(C)CC)N1CCSC1=O (stereo not drawn)
inactive: all assays above

CN(C)NC(=O)CCC(=O)O
inactive: all assays above

COc1ccc(C(=CC(=O)N2CCOCC2)c2ccc(Cl)cc2)cc1OC
active: [5] 2.5 µM | [7] 6.65 µM | [16] 7.56 µM
inactive: all other assays above

CC(COc1ccc(Oc2ccccc2)cc1)Oc1ccccn1 (stereo not drawn)
active: [8] 31.8 µM | [20] 10.8 µM
inactive: all other assays above

CNC(=O)ON=C(SC)C(=O)N(C)C
inactive: all assays above

CC1(C(=O)Nc2ccc(O)c(Cl)c2Cl)CCCCC1
not listed: [15]
inactive: all other assays above

C=C(C)[C@H]1Cc2c(ccc3c2O[C@@H]2COc4cc(OC)c(OC)cc4[C@@H]2C3=O)O1
active: [8] 3.97 µM | [12] 0.164 µM | [18] 0.771 µM | [20] 0.486 µM
inactive: all other assays above

O=c1ccc(=O)[nH][nH]1
inactive: all assays above
